This is a sample that favours compounds with a hit; in the whole collection about 0.85% have one here.
RECQ1 inh-1: inhibitors of human RECQ1 DNA helicase | P46063 | RECQ1 DNA unwinding, red fluorescence kinetic read | Potency, µM (series often up to 57.3 µM), for inactives: at the top dose activity, negative = inhibition, usual class: inhibitors | 240,000 tested, 0.54% active;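 note: plate controls were vehicle for no effect and no enzyme for full effect; nearly all actives have a fitted effect of over 30% in size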
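50 nM RECQ1T1 preincubated 15 min with compound in Tris pH 8.0 buffer with MgCl2, DTT, Tween-20 and 2.5 ug/ml poly(dI-dC); started with 200 nM TAMRA/BHQ-2 forked duplex and 2 mM ATP. Unwinding read as fluorescence (525/598 nm), two reads 2 h apart.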
APE1 inh: blocks human APE1 abasic DNA cleavage | 350,000 tested, 0.35% active | Potency, µM (doses to about 65.8 µM), inactives show top-dose activity change, negative = inhibition, hits mostly inhibitors | recombinant APE1, TAMRA/BHQ-2 abasic DNA cleavage fluorescence;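 note: plate controls were vehicle for no effect and reference inhibitor for full effect; nearly all actives have a fitted effect of over 55% in size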
Target sequence (P27695 whole entry, looked up): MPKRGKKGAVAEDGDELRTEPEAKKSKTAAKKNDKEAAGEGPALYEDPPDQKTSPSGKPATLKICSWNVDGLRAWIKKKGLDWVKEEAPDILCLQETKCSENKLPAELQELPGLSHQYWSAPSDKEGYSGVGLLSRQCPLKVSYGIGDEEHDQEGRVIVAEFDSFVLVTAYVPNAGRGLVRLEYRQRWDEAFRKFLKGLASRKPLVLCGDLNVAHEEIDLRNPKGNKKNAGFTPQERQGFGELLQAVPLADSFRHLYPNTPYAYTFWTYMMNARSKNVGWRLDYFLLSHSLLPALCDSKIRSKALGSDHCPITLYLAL
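Kinetic fluorescence read (525 ex/598 em nm, three reads 60 s apart) of AP-site incision; signal = third minus first read. Enzyme 0.75 nM, dual-labelled THF duplex 50 nM, compound preincubation 15 min RT.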
TDP1 inh: blocks human tyrosyl-DNA phosphodiesterase 1; Q9NUW8; recombinant TDP1, AlphaScreen DNA substrate cleavage; Potency, µM (series often up to 130 µM), for the others: at the highest dose activity change, negative = inhibition, most hits filed as inhibitors; 350,000 tested, 0.28% active; note: nearly all actives have a fitted effect of over 40% in size
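Here, a 5' biotin and 3' phosphotyrosine-FITC DNA oligonucleotide reports Tdp1 activity: intact substrate bridges AlphaScreen beads, while cleavage leaves a 3' phosphate and drops signal. All incubations at room temperature.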
GLS inhibitor: inhibitors of human glutaminase (GLS) | GLS enzymatic activity, qHTS titration | 410,000 tested, 0.21% active | Potency, µM (doses to about 45.5 µM), for inactives: top-dose activity change, negative = inhibition, hits mostly inhibitors
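Enzyme dispensed in phosphate buffer (45 mM, pH 8.2, 0.02% Tween-20), compounds pinned in, then 1 mM L-glutamine solution and the glutamate oxidase–HRP–Amplex Red mix added; fluorescence read immediately and again after 30 min at room temperature.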
BLM helicase inh: inhibitors of human Bloom syndrome helicase BLM; Potency, µM (doses to about 56.1 µM), for inactives: top-dose activity change, negative = inhibition, hits mostly inhibitors; recombinant BLM DNA unwinding, fluorescence dequenching; 350,000 tested, 0.2% active; AID 2528; P54132;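 note: plate controls were vehicle for no effect and no enzyme for full effect; nearly all actives have a fitted effect of over 35% in size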
Tb PGK inh: blocks T. brucei phosphoglycerate kinase | P07378 | PGK/GAPDH coupled, Kinase-Glo luminescence, 60 min | Potency, µM (titrated, usually from 57.5 µM), for the others: at the top dose activity change, negative = inhibition, usual class: inhibitors | 380,000 tested, 0.043% active | AID 602233; note: nearly all actives have a fitted effect of over 60% in size
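Luminescent ATP detection (Kinase-Glo Plus) follows a 60-minute room-temperature incubation, with wells lacking PGK as controls. Buffer: 100 mM TEA (pH 7.6), 5 mM MgCl2, 0.01% Tween-20. Coupling enzyme GAPDH (100 nM final) supplies unstable 1,3-BPG in-well.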
RECQ1 conf: confirmation of human RECQ1 helicase inhibitors. shares compounds with RECQ1 inh-1. RECQ1 helicase DNA unwinding, fluorescence. Potency, µM (top dose mostly 229 µM), for the others: top-dose activity change, negative = inhibition, usual class: inhibitors. 610 tested, 28% active. AID 2708; note: nearly all actives have a fitted effect of over 45% in size
ADP FP counter: counter-screen for RECQ1 inhibitors: ADP displacement. AID 2711. Potency, µM (doses to about 228 µM), without a hit: top-dose activity change, negative = inhibition, usual class: inhibitors. 530 tested, 27% active. ADP fluorescence polarization displacement counterscreen. shares compounds with RECQ1 inh-1; note: nearly all actives have a fitted effect of over 45% in size
RECQ1 inh-2: RECQ1 helicase inhibition confirmed, round 2; recombinant RECQ1 DNA unwinding, red fluorescence; 1,100 tested, 15% active; Potency, µM (top dose mostly 119 µM), for the others: top-dose activity, negative = inhibition, hits mostly inhibitors; shares compounds with RECQ1 inh-1; note: nearly all actives have a fitted effect of over 50% in size
Active calls of the source: *; i = inactive; u = inconclusive; x = not tested or not shown; [ ] = another dose, or the depositor's remark. Calls come from the whole dose curve; as a rule, active = well fitted curve in the direction sought with a large enough effect; inconclusive = small, poorly fitted or top-dose-only effect, or another doubt; inactive = no such curve, though single readings can be large; an effect the other way counts as inactive or inconclusive. Unless noted, % is set by controls: 0 for no effect and ±100 for the full control effect; potency is the fitted concentration of half-maximal effect.

SMILES	RECQ1 inh-1	APE1 inh	TDP1 inh	GLS inhibitor	BLM helicase inh	Tb PGK inh	RECQ1 inh-2	others
O=C(c1ccc(Cl)cc1)N1CCN(c2cccc3[nH]ccc23)CC1	u	u	5.5%	-26.4%	3.1%	3.7%	-4.4%
Cc1ccnc(NS(=O)(=O)c2ccc(NC(=O)Cc3cccs3)cc2)n1	25.1µM*	u	-10.3%	-21.2%	-12.7%	u	u
Cc1cc2c(s1)c1cnn(Cc3cccc(F)c3F)c(=O)c1n2C	x	x	-3.6%	x	x	x	x
CC(=O)Oc1ccc2cc(-c3nc4c(s3)CCc3ccccc3-4)c(=O)oc2c1	x	x	-5.4%	x	x	x	x
COc1cccc(C2c3c(ncn(-c4cccc(C#N)c4)c3=N)Oc3ccc4ccccc4c32)c1 (configuration not stated)	x	x	2.8%	x	x	x	x
CN(C)S(=O)(=O)c1ccc(C(=O)OCc2nnc(-c3ccccc3)o2)cc1	-3.4%	24.0%	x	-4.1%	-0.8%	i	x
Nc1c(C(=O)Nc2ccccc2F)sc2nc(-c3cccnc3)ccc12	31.6µM*	12.5%	-1.9%	7.7%	-6.2%	4.4%	-14.5%
COc1ccc(OC)c(Nc2nc(NCCCN(C)C)nc(N)c2[N+](=O)[O-])c1	u	u	2.5%	7.7%	u	-1.8%	u
CN(C)c1ccc(/C=C2\SC(=O)N(CCc3nnc(N)s3)C2=O)cc1	u	-2.8%	x	14.2%	-8.2%	7.1%	u
Cc1ccc(-c2nc3cccc(C)n3c2Nc2ccc(F)cc2)o1	x	x	7.7%	x	x	x	x
O=C(N/N=C/c1ccc(Cl)cc1Cl)c1ccncc1	x	11.8%	1.9%	0.5%	-0.6%	-5.1%	x
CCCCCCCN(CC)CCCC(O)c1ccc(NS(C)(=O)=O)cc1 (configuration not stated)	x	x	x	30.4%	x	x	x
O=C(OCC1(COC(=O)c2cccnc2)CCCC(COC(=O)c2cccnc2)(COC(=O)c2cccnc2)C1O)c1cccnc1	x	x	x	-2.2%	x	x	x
C[C@H](N)C(=O)N[C@@H](CO)C(=O)N[C@H](C(=O)N[C@H](C(=O)N[C@H](C(=O)N[C@@H](CC(N)=O)C(=O)N[C@@H](Cc1ccc(O)cc1)C(=O)N[C@H](C(=O)O)[C@@H](C)O)[C@@H](C)O)[C@@H](C)O)[C@@H](C)O	-10.0%	0.2%	7.5%	x	-3.3%	x	x
C=CCN1C(=O)CS/C1=C(\C#N)S(=O)(=O)c1ccc(C)cc1	20µM*	-4.8%	10.9%	9.2%	-9.8%	-7.3%	u
O=C(O)CCC(NC(=O)C1CCCN1C(=O)OCc1ccccc1)C(=O)O (configuration not stated)	-19.2%	4.3%	6.0%	-0.2%	3.1%	5.3%	x	RECQ1 conf=2.9%;ADP FP counter=u
COCCCN(C(=O)c1ccco1)c1nc(-c2cc(OC)ccc2OC)cs1	-7.7%	-3.7%	2.5%	2.8%	-7.2%	i	x
COc1cccc(C2c3c(ncn(-c4ccc(C(C)(C)C)cc4)c3=N)Oc3ccc4ccccc4c32)c1 (configuration not stated)	x	x	4.2%	x	x	x	x
Cc1ccc(NC(=O)COC(=O)CNC(=O)c2cccc([N+](=O)[O-])c2)cc1S(=O)(=O)N1CCCCCC1	31.6µM*	u	5.6%	-3.4%	-8.6%	-8.6%	-15.6%
O=C(Nc1cccc(S(=O)(=O)N2CCOCC2)c1)C1CCCCN1S(=O)(=O)c1ccccc1 (configuration not stated)	x	-9.5%	0.5%	-0.7%	x	-3.8%	x

Screening data deposited in PubChem BioAssay by National Center for Advancing Translational Sciences (NCATS).
